Consider 40 molecules from the supplement of paper PMC9942566.

Structures can show the parent of a compound that is named as a salt. ± gives the standard deviation of the averaged measurements.

In this experiment the test system is Serratia marcescens K904 PosmB-luxCDABE reporter (pMQ747). Put plainly: PosmB-lux reporter fold induction (RLU/OD600 relative to no-compound control), highest over Biolog concentrations; higher = stronger reporter activation. The conditions noted are these: ΔrcsB mutant CMS5177; 4 h. On the procedure:
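Serratia marcescens K904 (wild type) or its isogenic ΔrcsB mutant, carrying the Rcs-dependent PosmB-luxCDABE reporter plasmid pMQ747, was grown in LB at OD600 0.1 in Biolog Phenotype MicroArray plates PM11-20 for 4 h at 30-32°C. Each compound is present at 3-4 proprietary concentrations (not stated); per the Fig. S1 legend the value given is the highest fold over those wells. Three independent trials.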
Take `N=C(NCCCCCCNC(=N)NC(=N)Nc1ccc(Cl)cc1)NC(=N)Nc1ccc(Cl)cc1` [chlorhexidine] (Biolog plate: PM19, well positions: C1-4): the “PosmB-lux reporter fold induction” value is 1.19 ± 0.57. For `CC(C)(C)CC(C)(C)c1ccc(OCCOCC[N+](C)(C)Cc2ccccc2)cc1` [Benzethonium chloride] (Biolog plate: PM12, well positions: E9-12), the “PosmB-lux reporter fold induction” value stood at 1.69 ± 0.07. Take `CSCCC(N)C(=O)NO` (racemic) [DL-methionine hydroxamate] (Biolog plate: PM17, well positions: F5-8): the “PosmB-lux reporter fold induction” value was found to be 5.25 ± 1.3. With `CO/N=C(\C(=O)N[C@@H]1C(=O)N2C(C(=O)O)=C(CSc3nc(=O)c(O)nn3C)CS[C@H]12)c1csc(N)n1` [Ceftriaxone] (Biolog plate: PM11, well positions: G1-4) the figure was 1.12 ± 0.14. On to `CN[C@@H]1[C@@H](O)[C@@H](O[C@@H]2[C@@H](O)[C@H](O[C@H]3OC(CN)=CC[C@H]3N)[C@@H](N)C[C@H]2N)OC[C@]1(C)O` [Sisomicin] (Biolog plate: PM12, well positions: D1-4), for which the “PosmB-lux reporter fold induction” value came to 1.29 ± 0.5. With `O=[Si](O)O` [sodium metasilicate] (Biolog plate: PM18, well positions: E1-4) the figure was 0.928 ± 0.32; with `Nc1ccc2cc3ccc(N)cc3nc2c1` [proflavine] (Biolog plate: PM20, well positions: D1-4), 1.91 ± 0.49. `CO/N=C(\C(=O)N[C@@H]1C(=O)N2C(C(=O)O)=C(COC(N)=O)CS[C@H]12)c1ccco1` [Cefuroxime] (Biolog plate: PM13, well positions: D1-4): the “PosmB-lux reporter fold induction” value came out at 1.42 ± 0.51. As for `CC1(C)S[C@@H]2[C@H](NC(=O)COc3ccccc3)C(=O)N2[C@H]1C(=O)O.CN(C)[C@@H]1C(O)=C(C(=O)NCN2CCN(CCO)CC2)C(=O)[C@@]2(O)C(O)=C3C(=O)c4c(O)cccc4[C@@](C)(O)[C@H]3C[C@@H]12` [Penimepicycline] (Biolog plate: PM12, well positions: B5-8), the “PosmB-lux reporter fold induction” value amounted to 1.27 ± 0.3. In the case of `CC1=CC(=O)c2ccccc2C1=O` [Menadione] (Biolog plate: PM15, well positions: G9-12), the “PosmB-lux reporter fold induction” value worked out at 0.917 ± 0.14.

For the molecule `NC(=O)c1cc[n+](CC2=C(C(=O)[O-])N3C(=O)[C@@H](NC(=O)[C@@H](c4ccccc4)S(=O)(=O)O)[C@H]3SC2)cc1` [cefsulodin] (Biolog plate: PM17, well positions: H1-4), the “PosmB-lux reporter fold induction” value came to 1.35 ± 0.096.

For the molecule `Cc1onc(-c2ccccc2Cl)c1C(=O)N[C@@H]1C(=O)N2[C@@H]1SC(C)(C)[C@@H]2C(=O)O` [Cloxacillin] (Biolog plate: PM11, well positions: B5-8), the “PosmB-lux reporter fold induction” value amounted to 1.06 ± 0.1.

As to `Cc1cc(NS(=O)(=O)c2ccc(N)cc2)no1` [Sulfa-methoxazole] (Biolog plate: PM12, well positions: G5-8), the “PosmB-lux reporter fold induction” value was determined as 1.9 ± 1.2. The value for `S=c1nc[nH]c2nc[nH]c12` [6-Mercapto-purine] (Biolog plate: PM13, well positions: C1-4) was 1.22 ± 0.54. As for `CC1(C)S[C@@H]2[C@H](NC(=O)C(C(=O)O)c3ccccc3)C(=O)N2[C@H]1C(=O)O` (stereo not given in full) [Carbenicillin] (Biolog plate: PM12, well positions: A9-12), the “PosmB-lux reporter fold induction” value amounted to 1.03 ± 0.29.

On to `COc1cc(NS(=O)(=O)c2ccc(N)cc2)ncn1` [sulfamono-methoxine] (Biolog plate: PM17, well positions: C9-12), for which the “PosmB-lux reporter fold induction” value worked out at 1.4 ± 0.25. The value for `O=c1ccc2ccc(O)cc2o1` [umbelliferone] (Biolog plate: PM19, well positions: C5-8) was 0.964 ± 0.57. The value for `CC(Oc1ccccc1)C(=O)N[C@@H]1C(=O)N2[C@@H]1SC(C)(C)[C@@H]2C(=O)O` (stereo not given in full) [phenethicillin] (Biolog plate: PM19, well positions: F1-4) was 1.15 ± 0.37; that for `Nc1ccc(S(=O)(=O)Nc2nccs2)cc1` [Sulfathiazole] (Biolog plate: PM12, well positions: F5-8) was 1.89 ± 0.35. With `CO[C@@H]1[C@@H](OC(N)=O)[C@@H](O)[C@H](Oc2ccc3c(O)c(NC(=O)c4ccc(O)c(CC=C(C)C)c4)c(=O)oc3c2C)OC1(C)C` [Novobiocin] (Biolog plate: PM12, well positions: D9-12) the figure was 2.74 ± 1.3; with `Oc1c(Cl)cc(Cl)c2cccnc12` [5,7-Dichloro-8-hydroxyquinoline] (Biolog plate: PM15, well positions: C1-4), 1.43 ± 0.18; with `CS(=O)(=O)c1ccc([C@@H](O)[C@@H](CO)NC(=O)C(Cl)Cl)cc1` [thiamphenicol] (Biolog plate: PM18, well positions: A9-12), 0.916 ± 0.32.

Turning to `NO` [hydroxylamine] (Biolog plate: PM19, well positions: G9-12), the “PosmB-lux reporter fold induction” value came out at 1.39 ± 0.47. With `CCCCCCCCCCCC[N+](C)(C)C` [Dodecyltrimethyl ammonium bromide] (Biolog plate: PM12, well positions: H9-12) the figure was 1.97 ± 0.62.

On to `CN(C)CCCN1c2ccccc2Sc2ccc(Cl)cc21` [chlorpromazine] (Biolog plate: PM17, well positions: D9-12), for which the “PosmB-lux reporter fold induction” value is 1.63 ± 0.49. With `N[C@@H]1CONC1=O` [D-Cycloserine] (Biolog plate: PM15, well positions: B1-4) the figure was 1.43 ± 0.18; with `CO[C@H]1C[C@H](O[C@H]2[C@H](C)[C@@H](O[C@@H]3O[C@H](C)C[C@H](N(C)C)[C@H]3OC(C)=O)[C@@H](C)C[C@@]3(CO3)C(=O)[C@H](C)[C@@H](OC(C)=O)[C@@H](C)[C@@H](C)OC(=O)[C@@H]2C)O[C@@H](C)[C@@H]1OC(C)=O` [troleandomycin] (Biolog plate: PM20, well positions: H9-12), 2.33 ± 1.1; with `C1COCCOCCOCCOCCOCCO1` [18-crown-6 ether] (Biolog plate: PM20, well positions: D9-12), 1.53 ± 0.55.

As to `CC1COc2c(N3CCN(C)CC3)c(F)cc3c(=O)c(C(=O)O)cn1c23` (stereo not given) [Ofloxacin] (Biolog plate: PM11, well positions: H9-12), the “PosmB-lux reporter fold induction” value was found to be 1.96 ± 0.47. In the case of `[Na+].[O]=[V](=[O])[O-]` [Sodium metavanadate] (Biolog plate: PM14, well positions: F9-12), the “PosmB-lux reporter fold induction” value was 1.84 ± 1.

`O=C1CN(/N=C/c2ccc([N+](=O)[O-])o2)C(=O)N1` [Nitrofurantoin] (Biolog plate: PM14, well positions: E5-8): the “PosmB-lux reporter fold induction” value came to 1.19 ± 0.084. The value for `O=C(N[C@H](CO)[C@H](O)c1ccc([N+](=O)[O-])cc1)C(Cl)Cl` [Chloramphenicol] (Biolog plate: PM11, well positions: F1-4) was 1.56 ± 0.59; that for `Cn1cnc([N+](=O)[O-])c1Sc1ncnc2[nH]cnc12` [azathioprine] (Biolog plate: PM18, well positions: B9-12) was 0.729 ± 0.15. With `OC(CCN1CCCCC1)(c1ccccc1)c1ccccc1` [pridinol] (Biolog plate: PM20, well positions: F9-12) the figure was 1.5 ± 0.42; with `CO[C@@]1(NC(=O)Cc2cccs2)C(=O)N2C(C(=O)O)=C(COC(N)=O)CS[C@@H]21` [Cefoxitin] (Biolog plate: PM14, well positions: E1-4), 1.2 ± 0.19; with `O=C(O)c1cn(C2CC2)c2cc(N3CCNCC3)c(F)cc2c1=O` [ciprofloxacin] (Biolog plate: PM20, well positions: D5-8), 1.49 ± 0.33. Turning to `Cc1nnc(SCC2=C(C(=O)O)N3C(=O)[C@@H](NC(=O)Cn4cnnn4)[C@H]3SC2)s1` [Cefazolin] (Biolog plate: PM11, well positions: E1-4), the “PosmB-lux reporter fold induction” value was 1.12 ± 0.15. For the molecule `CC(C(=O)O)c1cccc(C(=O)c2ccccc2)c1` (stereo not given) [ketoprofen (an NSAID)] (Biolog plate: PM18, well positions: A2-4), the “PosmB-lux reporter fold induction” value was 1 ± 0.37. With `N=C(N)N` [Guanidine hydrochloride] (Biolog plate: PM15, well positions: A5-8) the figure was 2.09 ± 0.16; with `Cc1onc(-c2ccccc2)c1C(=O)N[C@@H]1C(=O)N2[C@@H]1SC(C)(C)[C@@H]2C(=O)O` [Oxacillin] (Biolog plate: PM12, well positions: B1-4), 1.31 ± 0.52.
